1 molecule from ChEMBL document CHEMBL1961873, “Compounds: GSK PKIS; Assays: Nanosyn kinase panel” (2012) can be followed below.

Assay [1] deals with Sphingosine kinase 1 (Homo sapiens) (UniProt Q9NYA1). The settings on record: at 1 µM.
Assay [2] deals with T1, Sphingosine kinase 2 (Homo sapiens) (UniProt Q9NRA0).
T1 sequence (whole entry): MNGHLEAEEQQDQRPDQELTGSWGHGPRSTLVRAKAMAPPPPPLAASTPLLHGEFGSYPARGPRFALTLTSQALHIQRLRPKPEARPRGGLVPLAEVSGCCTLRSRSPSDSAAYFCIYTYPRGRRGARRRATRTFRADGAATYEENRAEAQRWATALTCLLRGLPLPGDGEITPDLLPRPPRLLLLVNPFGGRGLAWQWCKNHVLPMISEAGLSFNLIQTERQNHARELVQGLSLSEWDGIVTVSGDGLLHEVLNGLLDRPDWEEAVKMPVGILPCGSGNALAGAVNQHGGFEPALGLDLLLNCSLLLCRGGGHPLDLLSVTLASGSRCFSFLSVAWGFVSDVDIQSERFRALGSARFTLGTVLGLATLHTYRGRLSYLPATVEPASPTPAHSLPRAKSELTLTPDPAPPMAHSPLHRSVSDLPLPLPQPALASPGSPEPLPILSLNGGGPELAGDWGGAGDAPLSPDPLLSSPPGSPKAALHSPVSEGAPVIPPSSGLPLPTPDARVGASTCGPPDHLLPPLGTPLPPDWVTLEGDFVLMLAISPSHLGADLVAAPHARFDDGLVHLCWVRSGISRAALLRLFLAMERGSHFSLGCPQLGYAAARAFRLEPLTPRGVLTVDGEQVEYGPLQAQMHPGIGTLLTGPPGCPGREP
The conditions noted are these: at 0.1 µM.

The target of assay [3] is T1, Sphingosine kinase 2 (Homo sapiens). The settings on record: at 1 µM.
The target in assay [4] is Casein kinase II subunit alpha (Homo sapiens) (UniProt P68400). The conditions noted are these: at 0.1 µM.
Assay [5] shares this target. The conditions noted are these: at 1 µM.
Assay [6] has as its target T2, Inhibitor of nuclear factor kappa-B kinase subunit alpha (Homo sapiens) (UniProt O15111).
T2 sequence (whole entry): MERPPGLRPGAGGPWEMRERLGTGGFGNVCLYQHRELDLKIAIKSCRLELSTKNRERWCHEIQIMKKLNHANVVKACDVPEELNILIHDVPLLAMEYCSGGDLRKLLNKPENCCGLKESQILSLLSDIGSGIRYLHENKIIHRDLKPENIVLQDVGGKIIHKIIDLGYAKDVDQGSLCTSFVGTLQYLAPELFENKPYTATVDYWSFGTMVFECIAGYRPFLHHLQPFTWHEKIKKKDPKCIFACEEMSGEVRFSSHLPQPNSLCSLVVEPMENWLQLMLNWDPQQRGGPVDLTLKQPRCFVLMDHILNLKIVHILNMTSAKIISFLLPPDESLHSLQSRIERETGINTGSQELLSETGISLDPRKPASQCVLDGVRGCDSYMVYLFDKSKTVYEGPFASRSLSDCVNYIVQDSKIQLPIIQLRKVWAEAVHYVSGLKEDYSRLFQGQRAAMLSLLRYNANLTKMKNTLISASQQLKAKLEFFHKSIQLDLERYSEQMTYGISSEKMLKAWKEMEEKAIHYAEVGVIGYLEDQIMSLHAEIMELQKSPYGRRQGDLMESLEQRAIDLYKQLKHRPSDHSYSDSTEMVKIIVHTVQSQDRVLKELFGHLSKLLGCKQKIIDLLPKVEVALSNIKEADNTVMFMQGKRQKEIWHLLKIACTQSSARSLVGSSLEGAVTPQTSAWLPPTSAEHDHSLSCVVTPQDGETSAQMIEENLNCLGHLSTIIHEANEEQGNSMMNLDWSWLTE
The settings on record: at 0.1 µM.

Assay [7] has as its target T2, Inhibitor of nuclear factor kappa-B kinase subunit alpha (Homo sapiens). The conditions noted are these: at 1 µM.
Assay [8] addresses T3, Inhibitor of nuclear factor kappa-B kinase subunit beta (Homo sapiens) (UniProt O14920).
T3 sequence (whole entry): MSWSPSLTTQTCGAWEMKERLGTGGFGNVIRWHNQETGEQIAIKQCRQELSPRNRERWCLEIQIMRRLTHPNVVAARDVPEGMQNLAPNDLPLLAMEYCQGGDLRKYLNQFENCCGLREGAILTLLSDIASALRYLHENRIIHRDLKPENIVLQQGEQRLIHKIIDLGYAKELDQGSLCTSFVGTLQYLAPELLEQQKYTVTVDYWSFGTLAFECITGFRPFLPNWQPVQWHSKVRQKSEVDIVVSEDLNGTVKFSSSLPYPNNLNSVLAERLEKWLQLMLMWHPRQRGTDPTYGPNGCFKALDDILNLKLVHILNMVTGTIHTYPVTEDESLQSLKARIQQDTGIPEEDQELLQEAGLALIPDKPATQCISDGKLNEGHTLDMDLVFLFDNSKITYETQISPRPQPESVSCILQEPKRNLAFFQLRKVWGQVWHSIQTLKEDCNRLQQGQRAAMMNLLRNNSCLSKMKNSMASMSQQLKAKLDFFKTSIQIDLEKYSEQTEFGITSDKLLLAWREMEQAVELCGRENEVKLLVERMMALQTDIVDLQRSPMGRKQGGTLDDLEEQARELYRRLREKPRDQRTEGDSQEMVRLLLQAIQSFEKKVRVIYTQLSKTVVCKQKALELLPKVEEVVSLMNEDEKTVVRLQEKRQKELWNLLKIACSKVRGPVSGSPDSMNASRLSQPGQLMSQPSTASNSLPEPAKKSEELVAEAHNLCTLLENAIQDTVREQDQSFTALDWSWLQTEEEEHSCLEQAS
The conditions noted are these: at 0.1 µM.

For assay [9], the target named is T3, Inhibitor of nuclear factor kappa-B kinase subunit beta (Homo sapiens). The conditions noted are these: at 1 µM.
For assay [10], the target named is T4, Inhibitor of nuclear factor kappa-B kinase subunit epsilon (Homo sapiens) (UniProt Q14164).
T4 sequence (whole entry): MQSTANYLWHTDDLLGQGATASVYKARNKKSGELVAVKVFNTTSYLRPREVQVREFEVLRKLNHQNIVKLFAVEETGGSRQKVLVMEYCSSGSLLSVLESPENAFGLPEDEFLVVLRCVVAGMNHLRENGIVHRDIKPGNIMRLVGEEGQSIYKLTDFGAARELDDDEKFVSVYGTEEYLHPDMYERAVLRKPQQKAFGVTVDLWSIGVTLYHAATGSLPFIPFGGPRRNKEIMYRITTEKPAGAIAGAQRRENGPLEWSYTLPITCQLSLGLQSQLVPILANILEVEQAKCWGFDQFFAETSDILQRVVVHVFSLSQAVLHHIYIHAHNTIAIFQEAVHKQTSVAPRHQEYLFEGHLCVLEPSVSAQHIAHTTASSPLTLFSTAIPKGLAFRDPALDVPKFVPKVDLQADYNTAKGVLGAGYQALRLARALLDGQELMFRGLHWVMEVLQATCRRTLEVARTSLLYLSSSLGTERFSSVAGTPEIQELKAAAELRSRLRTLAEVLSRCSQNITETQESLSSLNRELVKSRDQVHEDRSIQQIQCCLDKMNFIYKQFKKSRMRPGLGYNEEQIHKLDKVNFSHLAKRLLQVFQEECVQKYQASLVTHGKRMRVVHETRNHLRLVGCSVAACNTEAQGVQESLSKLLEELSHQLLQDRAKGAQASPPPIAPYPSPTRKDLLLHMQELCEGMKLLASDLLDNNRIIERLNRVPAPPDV
The settings on record: at 0.1 µM.

Assay [11] has as its target T4, Inhibitor of nuclear factor kappa-B kinase subunit epsilon (Homo sapiens). The conditions noted are these: at 1 µM.
Assay [12] deals with T5, Serine/threonine-protein kinase Nek1 (Homo sapiens) (UniProt Q96PY6).
T5 sequence (whole entry): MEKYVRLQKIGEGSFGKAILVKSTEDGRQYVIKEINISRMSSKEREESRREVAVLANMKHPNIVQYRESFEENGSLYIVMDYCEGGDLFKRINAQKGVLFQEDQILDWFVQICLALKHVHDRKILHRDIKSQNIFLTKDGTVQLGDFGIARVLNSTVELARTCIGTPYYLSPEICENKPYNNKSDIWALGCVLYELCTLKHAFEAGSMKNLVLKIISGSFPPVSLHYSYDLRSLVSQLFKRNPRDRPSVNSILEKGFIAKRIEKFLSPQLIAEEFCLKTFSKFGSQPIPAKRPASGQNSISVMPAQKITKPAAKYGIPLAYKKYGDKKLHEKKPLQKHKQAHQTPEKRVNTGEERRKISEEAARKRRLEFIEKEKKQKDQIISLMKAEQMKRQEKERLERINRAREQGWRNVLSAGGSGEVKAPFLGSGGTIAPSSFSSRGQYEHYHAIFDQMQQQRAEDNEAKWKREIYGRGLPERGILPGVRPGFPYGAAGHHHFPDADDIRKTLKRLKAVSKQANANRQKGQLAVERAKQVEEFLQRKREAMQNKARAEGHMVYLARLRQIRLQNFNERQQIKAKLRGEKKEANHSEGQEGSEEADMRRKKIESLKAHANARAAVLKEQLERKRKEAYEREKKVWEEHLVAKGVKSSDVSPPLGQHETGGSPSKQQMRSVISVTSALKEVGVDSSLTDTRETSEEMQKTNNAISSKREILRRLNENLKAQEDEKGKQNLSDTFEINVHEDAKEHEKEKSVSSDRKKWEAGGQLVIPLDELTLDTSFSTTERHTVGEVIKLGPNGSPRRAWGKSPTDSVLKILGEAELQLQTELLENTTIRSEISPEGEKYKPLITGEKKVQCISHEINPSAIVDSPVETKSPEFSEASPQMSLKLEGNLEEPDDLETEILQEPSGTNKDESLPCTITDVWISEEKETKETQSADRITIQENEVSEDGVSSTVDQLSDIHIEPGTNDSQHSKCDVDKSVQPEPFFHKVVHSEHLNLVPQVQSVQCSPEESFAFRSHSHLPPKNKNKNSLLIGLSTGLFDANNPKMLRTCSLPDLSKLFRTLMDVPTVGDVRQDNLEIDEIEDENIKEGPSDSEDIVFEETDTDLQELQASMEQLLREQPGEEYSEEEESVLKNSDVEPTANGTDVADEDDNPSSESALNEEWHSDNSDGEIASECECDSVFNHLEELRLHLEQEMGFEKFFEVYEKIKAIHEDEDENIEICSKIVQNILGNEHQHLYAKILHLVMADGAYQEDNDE
The conditions noted are these: at 0.1 µM.

In assay [13] the target is T5, Serine/threonine-protein kinase Nek1 (Homo sapiens). The settings on record: at 1 µM.
In assay [14] the target is T6, Serine/threonine-protein kinase Nek2 (Homo sapiens) (UniProt P51955).
T6 sequence (whole entry): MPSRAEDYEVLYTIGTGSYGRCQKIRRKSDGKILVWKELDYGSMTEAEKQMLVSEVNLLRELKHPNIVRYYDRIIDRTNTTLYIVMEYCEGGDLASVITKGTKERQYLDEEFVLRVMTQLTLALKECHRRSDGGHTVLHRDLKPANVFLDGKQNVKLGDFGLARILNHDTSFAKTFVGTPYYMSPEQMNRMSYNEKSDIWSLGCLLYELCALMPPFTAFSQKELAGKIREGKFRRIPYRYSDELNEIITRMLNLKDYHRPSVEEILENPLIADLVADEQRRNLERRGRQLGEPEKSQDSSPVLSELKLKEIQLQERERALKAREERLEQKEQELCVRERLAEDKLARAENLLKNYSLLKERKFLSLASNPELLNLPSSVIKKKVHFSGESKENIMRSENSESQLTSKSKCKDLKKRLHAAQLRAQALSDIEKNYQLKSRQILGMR
The settings on record: at 0.1 µM.

For assay [15], the target named is T6, Serine/threonine-protein kinase Nek2 (Homo sapiens). The conditions noted are these: at 1 µM.
Assay [16] addresses Serine/threonine-protein kinase Nek6 (Homo sapiens) (UniProt Q9HC98). The settings on record: at 0.1 µM.
Assay [17] has the same target. The conditions noted are these: at 1 µM.
Assay [18] concerns the target Serine/threonine-protein kinase Nek7 (Homo sapiens) (UniProt Q8TDX7). The conditions noted are these: at 0.1 µM.
For assay [19] the target is unchanged. The conditions noted are these: at 1 µM.
Assay [20] deals with T7, Serine/threonine-protein kinase Nek9 (Homo sapiens) (UniProt Q8TD19).
T7 sequence (whole entry): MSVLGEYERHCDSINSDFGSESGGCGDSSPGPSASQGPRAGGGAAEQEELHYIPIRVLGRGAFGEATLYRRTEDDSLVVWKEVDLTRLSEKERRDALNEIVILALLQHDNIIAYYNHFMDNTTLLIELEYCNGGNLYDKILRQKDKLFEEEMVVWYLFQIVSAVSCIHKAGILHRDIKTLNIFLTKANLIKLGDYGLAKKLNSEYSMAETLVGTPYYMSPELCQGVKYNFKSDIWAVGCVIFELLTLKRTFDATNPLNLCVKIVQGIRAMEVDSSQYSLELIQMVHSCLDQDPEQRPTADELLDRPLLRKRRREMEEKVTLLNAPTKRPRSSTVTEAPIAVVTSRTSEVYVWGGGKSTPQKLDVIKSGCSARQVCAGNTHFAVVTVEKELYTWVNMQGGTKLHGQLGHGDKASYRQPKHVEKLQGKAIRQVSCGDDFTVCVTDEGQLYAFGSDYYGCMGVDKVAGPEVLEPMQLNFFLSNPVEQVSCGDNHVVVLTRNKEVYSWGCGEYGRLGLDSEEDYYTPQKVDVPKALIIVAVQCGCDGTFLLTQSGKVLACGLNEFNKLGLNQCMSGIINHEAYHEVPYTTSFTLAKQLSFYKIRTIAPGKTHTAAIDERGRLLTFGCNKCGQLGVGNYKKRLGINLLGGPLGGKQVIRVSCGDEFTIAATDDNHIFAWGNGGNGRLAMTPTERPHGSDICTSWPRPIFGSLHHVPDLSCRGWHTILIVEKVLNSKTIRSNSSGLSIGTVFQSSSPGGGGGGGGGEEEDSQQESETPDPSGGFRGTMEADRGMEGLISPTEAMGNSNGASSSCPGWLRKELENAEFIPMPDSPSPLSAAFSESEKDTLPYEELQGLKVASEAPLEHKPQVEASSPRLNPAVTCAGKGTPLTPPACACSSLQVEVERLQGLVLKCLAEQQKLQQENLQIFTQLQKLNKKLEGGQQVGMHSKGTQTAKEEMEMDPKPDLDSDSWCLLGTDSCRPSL
The conditions noted are these: at 0.1 µM.

SMILES strings stand for the structures.

Sequence of Serine/threonine-protein kinase Nek7 (Homo sapiens) (Q8TDX7 whole entry, looked up): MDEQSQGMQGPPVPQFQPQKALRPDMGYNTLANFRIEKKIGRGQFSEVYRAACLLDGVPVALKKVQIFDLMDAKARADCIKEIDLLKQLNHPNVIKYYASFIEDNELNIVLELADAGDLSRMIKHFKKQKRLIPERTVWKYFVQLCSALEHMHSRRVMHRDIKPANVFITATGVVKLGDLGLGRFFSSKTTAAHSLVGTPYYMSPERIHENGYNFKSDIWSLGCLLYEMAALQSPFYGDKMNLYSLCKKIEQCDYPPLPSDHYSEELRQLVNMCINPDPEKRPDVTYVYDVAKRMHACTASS
Sequence of Serine/threonine-protein kinase Nek6 (Homo sapiens) (Q9HC98 whole entry): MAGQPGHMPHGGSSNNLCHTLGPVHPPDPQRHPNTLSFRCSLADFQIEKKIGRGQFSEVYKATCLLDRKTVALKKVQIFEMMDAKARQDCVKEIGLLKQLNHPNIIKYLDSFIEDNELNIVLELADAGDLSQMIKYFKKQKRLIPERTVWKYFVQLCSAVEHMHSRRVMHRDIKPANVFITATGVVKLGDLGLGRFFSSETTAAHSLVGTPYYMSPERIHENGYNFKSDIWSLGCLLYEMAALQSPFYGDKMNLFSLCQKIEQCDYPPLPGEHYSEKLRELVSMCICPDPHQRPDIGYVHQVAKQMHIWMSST
Sequence of Casein kinase II subunit alpha (Homo sapiens) (P68400 whole entry, looked up): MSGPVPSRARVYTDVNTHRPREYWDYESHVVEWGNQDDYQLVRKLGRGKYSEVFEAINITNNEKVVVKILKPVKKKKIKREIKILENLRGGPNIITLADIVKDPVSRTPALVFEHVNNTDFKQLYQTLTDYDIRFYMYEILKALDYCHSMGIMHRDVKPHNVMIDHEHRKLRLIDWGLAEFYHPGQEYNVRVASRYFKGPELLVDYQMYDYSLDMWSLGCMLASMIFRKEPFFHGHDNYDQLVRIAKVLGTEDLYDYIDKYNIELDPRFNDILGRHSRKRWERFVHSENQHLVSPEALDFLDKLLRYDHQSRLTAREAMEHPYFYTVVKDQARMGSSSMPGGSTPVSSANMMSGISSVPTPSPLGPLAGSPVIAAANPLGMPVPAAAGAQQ
Sequence of Sphingosine kinase 1 (Homo sapiens) (Q9NYA1 whole entry): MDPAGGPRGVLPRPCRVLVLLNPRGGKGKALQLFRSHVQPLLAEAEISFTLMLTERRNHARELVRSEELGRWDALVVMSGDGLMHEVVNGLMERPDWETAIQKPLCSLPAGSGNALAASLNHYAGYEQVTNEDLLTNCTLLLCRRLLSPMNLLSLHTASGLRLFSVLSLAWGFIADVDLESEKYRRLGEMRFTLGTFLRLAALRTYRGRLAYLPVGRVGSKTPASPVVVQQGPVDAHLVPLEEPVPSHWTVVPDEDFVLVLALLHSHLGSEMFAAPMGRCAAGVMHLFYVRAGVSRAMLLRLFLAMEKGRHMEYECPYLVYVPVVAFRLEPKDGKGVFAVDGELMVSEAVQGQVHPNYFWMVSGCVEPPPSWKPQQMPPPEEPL

For `Nc1nonc1-c1nc2cnccc2n1C1CCCCC1`, the inhibition in [1] was 0.54%; in assay [2] it was 1.2%; in assay [3], 0.21%; in [4], -0.44%; in assay [5], 4.16%; in [6], -6.64%. The inhibition in assay [7] was -2.66%; in assay [8] it was -2.5%; in [9], -5.78%; in assay [10] it was -0.73%; in assay [11], 16.2%; in assay [12], -1.33%. For the same molecule, the inhibition is 0.56% in assay [13]; -2.06% in assay [14]; -7.26% in assay [15]; 0.47% in [16]; -0.88% in [17]; 0.07% in assay [18]. Also, the inhibition was -0.97% in assay [19] and -5.44% in assay [20].
